Bioassay records deposited in PubChem BioAssay by National Center for Advancing Translational Sciences (NCATS).
RORg inh: ROR gamma (mouse) transcription inhibition; 310,000 compounds, 5.4% hits; Drosophila S2 Gal4-RORgamma UAS-luciferase reporter, 20 h; Potency, µM (doses to about 53.6 µM), actives largely listed as inhibitors; note: nearly all actives have a fitted effect of over 60% in size
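Drosophila Schneider cells stably carrying a metallothionein-driven Gal4 DBD–ROR gamma fusion and a UAS-Photinus luciferase reporter were exposed to compound for 1 hr, then induced with copper sulfate (700 uM final) for 20 hr at ambient temperature before luminescence reading.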
CtBP-E1A inh: inhibitors of CtBP/E1A interaction; AlphaScreen GST-E1A/His-CtBP binding, 1536-well; active compounds read low; activity change, % (no concentration beside the values); 340,000 compounds, 0.49% hits; AID 651724; in the data active = activity change below about -65%; inconclusive = mostly about -30% to -63%
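GST-E1A and His-tagged CtBP (125 nM each as 5X stock) were preincubated with pin-transferred compound for 2 h at 37 °C in the dark, then glutathione donor and nickel acceptor beads were added for 1 h before AlphaScreen reading.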
Six1-Eya2 inh: blocks human Six1 binding to Eya2; AlphaScreen GST-Six1/His-Eya2 binding, biochemical; active compounds read low; activity change, % (concentration not given with the values); 360,000 compounds, 0.56% hits; AID 651725; in the data active = activity change below about -65%; inconclusive = mostly about -30% to -63%
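AlphaScreen with GST-Six1 and His-Eya2 (5X mix: 250 nM and 500 nM), glutathione donor and nickel acceptor beads; buffer 50 mM Tris pH 8.0, 300 mM NaCl, 1 mM TCEP; 1 h at 37 C in the dark.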
MBNL1-CUG inh: blocks human MBNL1 binding to CUG repeat RNA. Potency, µM (titrated, usually from 57.5 µM), hits mostly inhibitors. 280,000 compounds, 0.036% hits. TR-FRET MBNL1-His/biotin-(CUG)12 binding, 665/545 ratio; active = well fitted inhibition curve with a large enough effect in the signal ratio, with a control signal flat, not every such curve was filed as active; inconclusive = small, poorly fitted or top-dose-only effect, or effect the other way, or a change in a side signal; inactive = no such curve, though single readings can be large or run the other way; the % refers to the signal ratio
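Ratiometric TR-FRET (665 over 545 nm, excitation 340 nm) tracks disruption of MBNL1-His/biotin-(CUG)12 complex after 60 min at room temperature, with compounds at 92 nM to 58 uM final.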
CBFb RUNX1 block: CBF-beta/RUNX1 interaction disruption. AlphaScreen CBFb-His/RUNX1-biotin binding, biochemical. Potency, µM (highest dose often 59.8 µM), usual class: inhibitors. 230,000 tested, under 10 active
Target sequence (Q01196 whole entry, looked up): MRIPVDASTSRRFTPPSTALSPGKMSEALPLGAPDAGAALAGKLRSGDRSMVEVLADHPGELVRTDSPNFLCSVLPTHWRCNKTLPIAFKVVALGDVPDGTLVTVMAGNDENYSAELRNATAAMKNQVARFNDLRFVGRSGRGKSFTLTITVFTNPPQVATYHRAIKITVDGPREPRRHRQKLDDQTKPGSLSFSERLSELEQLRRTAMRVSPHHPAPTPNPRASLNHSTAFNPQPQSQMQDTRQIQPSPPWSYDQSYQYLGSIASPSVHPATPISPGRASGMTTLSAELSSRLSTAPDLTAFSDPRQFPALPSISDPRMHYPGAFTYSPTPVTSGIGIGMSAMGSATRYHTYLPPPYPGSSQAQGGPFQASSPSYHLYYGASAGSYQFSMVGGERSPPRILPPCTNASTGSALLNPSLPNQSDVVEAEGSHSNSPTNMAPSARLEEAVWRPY
Target sequence (Q13951 whole entry, looked up): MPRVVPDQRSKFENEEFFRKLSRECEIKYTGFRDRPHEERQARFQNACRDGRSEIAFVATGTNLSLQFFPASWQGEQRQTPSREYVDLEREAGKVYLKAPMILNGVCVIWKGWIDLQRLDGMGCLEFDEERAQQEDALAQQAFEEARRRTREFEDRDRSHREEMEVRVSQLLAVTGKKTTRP
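Room-temperature protein-protein interaction test with 30 nM each of His-tagged CBF-beta and biotinylated RUNX1, 15 min with compound, then 90 min with nickel plus streptavidin beads. Signal read in AlphaScreen mode.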
VP16 counter: counter-screen for ROR gamma inhibitors: Gal4-VP16 reporter | 310,000 compounds, 3.5% hits | Drosophila S2 Gal4-VP16 UAS-luciferase, luminescence, 20 h | Potency, µM (series often up to 53.6 µM), usual class: inhibitors | AID 2546;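 note: Gal4-VP16 expression switched on by copper sulfate through the metallothionein promoter; nearly all actives have a fitted effect of over 50% in size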
Large screens that a line does not name were inactive. A selection: hits, their analogues and other compounds. The true share with any hit is near 5.5%. Unless noted, calls come from the whole dose curve; as a rule, active = well fitted curve in the direction sought with a large enough effect; inconclusive = small, poorly fitted or top-dose-only effect, or another doubt; inactive = no such curve, though single readings can be large; an effect the other way counts as inactive or inconclusive.

Cc1cccc(Nc2ncccc2C(=O)NCc2cccs2)c1C	none
COc1cc(NS(C)(=O)=O)ccc1Nc1c2ccccc2nc2ccccc12	RORg inh 20µM, MBNL1-CUG inh inconclusive
O=C(Nc1nnc(-c2ccc3c(c2)OCCO3)o1)c1ccc(Cc2ccccc2)cc1	RORg inh 5.62µM, VP16 counter 7.08µM
CN(C(=O)CSc1ncnc2sc(-c3ccccc3)cc12)C1CCS(=O)(=O)C1 (configuration not stated)	RORg inh 11.2µM, VP16 counter inconclusive
COc1cc(C(=O)N/N=C/c2ccc(OC(=O)c3cccc(C)c3)cc2)ccc1O	none (no result: CBFb RUNX1 block)
CCCCn1c(CNC(=O)c2cccs2)nc2ccccc21	RORg inh 11µM, VP16 counter inconclusive
CCOC(=O)c1c(NC(=S)Nc2ccc(Cl)cc2)sc(C)c1C	none
O=C(NC(=S)NCC1CCCO1)c1cccs1 (configuration not stated)	RORg inh 14µM, VP16 counter inconclusive
CCCCn1c(NC(=O)c2ccccc2)nc2ccccc21	RORg inh 1.1µM, VP16 counter 2.2µM
CC(C)(C)OC(=O)CNC(=O)c1[nH]cnc1C(=O)NC(c1ccccc1)c1ccccc1	RORg inh 6.31µM, VP16 counter inconclusive (no result: CBFb RUNX1 block)
CCOc1ccccc1NC(=S)N(CCCN1CCOCC1)Cc1cn(C)c2ccccc12	RORg inh 11µM, VP16 counter inconclusive (no result: MBNL1-CUG inh)
COCCOC(=O)C1=C(C)NC(C)=C(C(=O)OC(C)C)[C@H]1c1cccc([N+](=O)[O-])c1	none (no result: CtBP-E1A inh, Six1-Eya2 inh, MBNL1-CUG inh)
CCOC(=O)c1sc(NC(=O)/C=C/c2ccc(F)cc2)nc1C	none
Cc1ccc(Cl)c2c1NC(=O)C2=O	none (no result: RORg inh, MBNL1-CUG inh, CBFb RUNX1 block, VP16 counter)
CC(C)Oc1ccc(C(=O)CCN2CCOCC2)cc1	none (no result: RORg inh, MBNL1-CUG inh, CBFb RUNX1 block, VP16 counter)
COc1cccc(Nc2nc(-c3sc(N)nc3C)cs2)c1	CtBP-E1A inh -72.0, Six1-Eya2 inh inconclusive
S=C(Nc1ccc(Oc2ccccc2)cc1)N(CCCN1CCOCC1)Cc1ccccn1	RORg inh 14µM
Cc1ccc(N2C(=O)CC(Sc3ccccc3C(=O)O)C2=O)cc1 (configuration not stated)	VP16 counter inconclusive (no result: MBNL1-CUG inh)
Cc1ccccc1C(=O)NC1CCN(C(=O)NC2CCCCC2)CC1	none (no result: CBFb RUNX1 block)
CCOC(=S)SCc1cn2ccc(C)cc2n1	RORg inh 14µM, VP16 counter inconclusive
CC(C)Cc1ccc(C(C)C(=O)Nc2nccs2)cc1 (configuration not stated)	RORg inh 13µM, VP16 counter inconclusive
COc1ccccc1-c1cn[nH]c(=S)n1	RORg inh 8.9µM, MBNL1-CUG inh inconclusive, VP16 counter inconclusive
CCOC(=O)c1c(NC(=S)Nc2ccc(OC)cc2)sc2c1CCC2	RORg inh inconclusive
C=CCn1c(NC(=O)c2ccccc2)nc2ccccc21	RORg inh 0.56µM, VP16 counter 1µM (no result: CBFb RUNX1 block)
CCOc1ccc(Br)cc1S(=O)(=O)Nc1cccc(S(=O)(=O)N2CCOCC2)c1	none (no result: RORg inh, MBNL1-CUG inh, CBFb RUNX1 block, VP16 counter)
Cc1ccc(C)c(-c2cc(C(=O)Nc3nccs3)c3ccccc3n2)c1	RORg inh 12.6µM, VP16 counter inconclusive
COc1c(C2=CC(=O)N(C)C2=O)c2c(n1C)C(=O)c1ccccc1C2=O	RORg inh inconclusive, VP16 counter 10µM (no result: CtBP-E1A inh, Six1-Eya2 inh, MBNL1-CUG inh)
C=CCc1c(C)nc(C)nc1N/N=C/c1ccc([N+](=O)[O-])cc1	RORg inh 11.2µM, MBNL1-CUG inh inconclusive
COc1cccc(C=Nc2ccccc2C(=O)Nc2nccs2)c1OC	none
O=C(Nc1nc(N2C(=O)c3ccccc3C2=O)n(-c2ccccc2)n1)c1ccc(Cl)cc1	RORg inh 14µM, CtBP-E1A inh inconclusive, VP16 counter inconclusive
Cc1nn(Cc2ccccc2)c(C)c1/C=N/NC(=O)c1ccncc1	none (no result: CtBP-E1A inh)
O=C(NC(=S)NC1CCCCC1)c1ccccc1[N+](=O)[O-]	RORg inh 5µM, MBNL1-CUG inh inconclusive, VP16 counter 5.6µM (no result: CBFb RUNX1 block)
O=C(NCCc1ccc(Cl)cc1)C1CCC(CNc2nc(=S)[nH]c3ccccc23)CC1 (configuration not stated)	RORg inh 11µM, Six1-Eya2 inh inconclusive, VP16 counter inconclusive
COc1ccc(/C=N/NC(=O)CCC(=O)Nc2ccccc2)cc1OC	none (no result: CtBP-E1A inh)
Cc1cc(C)cc(N2C(=O)CC(Sc3ccccc3C(=O)O)C2=O)c1 (configuration not stated)	RORg inh inconclusive
Cc1ccc(C(=O)NNC(=O)CSc2nnc3c(n2)[nH]c2ccc(C)cc23)cc1	none
Cc1cccnc1NC(=O)c1ccc([N+](=O)[O-])o1	MBNL1-CUG inh inconclusive
COc1ccccc1Nc1nc(N)nc(CN2CCN(c3ccccc3F)CC2)n1	RORg inh 1.78µM, VP16 counter 7.94µM
O=C(O)c1cccc(COc2ccccc2Cl)c1	VP16 counter 1.12µM
Cc1ccc(C(=O)Nc2ccc(C(=O)N/N=C/c3c[nH]c4ccccc34)cc2)cc1	Six1-Eya2 inh inconclusive
Cc1ccc(C=NNc2ccc([N+](=O)[O-])cn2)cc1	none (no result: RORg inh, MBNL1-CUG inh, CBFb RUNX1 block, VP16 counter)
Clc1cccc(CNc2nc(-c3cccnc3)nc3ccccc23)c1	none (no result: CBFb RUNX1 block)
COc1ccccc1C(=O)OCc1ccc2sc(C)nc2c1	none
O=C(Nc1ccccc1Cl)c1ccc([N+](=O)[O-])o1	RORg inh 10µM, MBNL1-CUG inh inconclusive, VP16 counter 15.8µM (no result: CBFb RUNX1 block)
CCc1ccccc1OC[C@@H](O)CN[C@H]1CCCc2ccccc21	RORg inh 7.08µM, VP16 counter 14.1µM (no result: MBNL1-CUG inh)
Nn1c(-c2ccccc2)cc(-c2ccccc2)cc1=O	none (no result: RORg inh, MBNL1-CUG inh, CBFb RUNX1 block, VP16 counter)
CCOc1ccc(C(=O)CN2C(=O)NC3(CCCc4ccccc43)C2=O)cc1 (configuration not stated)	none (no result: RORg inh, MBNL1-CUG inh, CBFb RUNX1 block, VP16 counter)
Cc1nn(Cc2ccccc2)c(C)c1/C=N/NC(=O)c1ccccc1O	RORg inh 11µM, VP16 counter 18µM
COc1cc([N+](=O)[O-])cc(/C=N/NC(=O)C(C)Nc2cccc3ccccc23)c1O (configuration not stated)	RORg inh 0.398µM, CtBP-E1A inh inconclusive, Six1-Eya2 inh inconclusive, MBNL1-CUG inh inconclusive, CBFb RUNX1 block inconclusive, VP16 counter 0.501µM
